Bioassay records: PubChem, National Center for Advancing Translational Sciences (NCATS)
Shown are actives, neighbours in structure and some others; about 18% of the full set was active somewhere.
TDP1 inh: qHTS Assay for Inhibitors of Tyrosyl-DNA Phosphodiesterase (TDP1); hit rate 0.28% among 350,000; Potency, µM (doses to about 130 µM), actives largely listed as inhibitors; Tyrosyl-DNA phosphodiesterase 1 (Homo sapiens), Q9NUW8; AID 485290, 2010; recombinant TDP1, AlphaScreen DNA substrate cleavage; further: nearly all actives have a fitted effect of over 40% in size
Target sequence (Q9NUW8 whole entry, looked up): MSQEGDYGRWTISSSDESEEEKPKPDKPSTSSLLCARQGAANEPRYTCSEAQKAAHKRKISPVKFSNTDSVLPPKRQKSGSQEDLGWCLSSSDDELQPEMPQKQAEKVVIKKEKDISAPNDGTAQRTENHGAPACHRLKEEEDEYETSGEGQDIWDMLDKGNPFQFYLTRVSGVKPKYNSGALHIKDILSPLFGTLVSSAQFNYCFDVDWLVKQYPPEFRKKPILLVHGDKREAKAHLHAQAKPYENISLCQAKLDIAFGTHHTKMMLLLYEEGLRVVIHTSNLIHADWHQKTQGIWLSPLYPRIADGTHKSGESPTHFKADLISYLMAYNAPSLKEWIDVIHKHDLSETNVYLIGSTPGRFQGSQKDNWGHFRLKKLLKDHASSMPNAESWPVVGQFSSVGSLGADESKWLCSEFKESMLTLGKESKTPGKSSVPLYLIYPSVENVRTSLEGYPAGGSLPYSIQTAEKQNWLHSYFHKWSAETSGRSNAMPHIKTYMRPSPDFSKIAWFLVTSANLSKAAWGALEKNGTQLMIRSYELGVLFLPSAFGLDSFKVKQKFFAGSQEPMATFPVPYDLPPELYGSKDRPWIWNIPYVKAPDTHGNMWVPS
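Compounds were preincubated with Tdp1 (1 nM final) for 15 min at room temperature before substrate (15 nM final) started a 5 min reaction; beads (10 ug/ml final) were then added for 10 min before AlphaScreen detection.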
CtBP-E1A blk: qHTS Assay for Inhibitors of the CtBP/E1A Interaction; CtBP / adenovirus E1A interaction (AlphaScreen); AlphaScreen GST-E1A/His-CtBP binding, 1536-well; hits give low values; activity change, % (no concentration beside the values); hit rate 0.49% among 340,000; AID 651724, 2012; in the data active means activity change below about -65%; inconclusive means mostly about -30% to -63%
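Homogeneous bead-based format: GST-tagged E1A captured on glutathione donor beads, His-tagged CtBP on nickel acceptor beads; compounds precede bead addition by 2 h at 37 °C.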
Six1-Eya2 blk: qHTS Assay for Inhibitors of the Six1/Eya2 Interaction | Homeobox protein SIX1 (Homo sapiens) + Protein phosphatase EYA2 (Homo sapiens), … | AlphaScreen GST-Six1/His-Eya2 binding, biochemical; hits give low values | activity change, % (concentration not given with the values) | hit rate 0.56% among 360,000; in the data active means activity change below about -65%; inconclusive means mostly about -30% to -63%
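Homogeneous AlphaScreen proximity assay pairing GST-Six1 with His-tagged Eya2 (added as 5X mix: 250 nM and 500 nM) in 50 mM Tris pH 8.0, 300 mM NaCl, 1 mM TCEP. Glutathione donor and nickel acceptor beads; 1 h, 37 °C, dark.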
TDP1 cell noCPT: qHTS for Inhibitors of human tyrosyl-DNA phosphodiesterase 1 (TDP1): qHTS in cells in absence of CPT. DT40 Tdp1-/- hTDP1 cells, no CPT, ATP luminescence, 48 h. Potency, µM (top dose mostly 46.2 µM), hits mostly inhibitors. hit rate 15% among 420,000. AID 686978, 2013; further: nearly all actives have a fitted effect of over 55% in size
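Growth of hTDP1-complemented DT40 Tdp1-knockout cells is measured by ATP luminescence after at least 48 hr compound exposure at 37 °C, with DMSO substituting for the 20 nM CPT used in the parallel screen.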
DT40 TDP1 CPT: qHTS for Inhibitors of human tyrosyl-DNA phosphodiesterase 1 (TDP1): qHTS in cells in presence of CPT; Potency, µM (highest dose often 46.2 µM), usual class: inhibitors; AID 686979, 2013; chicken DT40 Tdp1-/-;hTDP1 cells + 20 nM CPT, ATP luminescence, 48 h; hit rate 12% among 420,000; further: nearly all actives have a fitted effect of over 55% in size
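Cell growth measured by CellTiter-Glo luminescence after a minimum 48 h, 37 C compound exposure with 20 nM CPT in Tdp1-knockout DT40 cells stably expressing hTDP1, seeded 400/well; qHTS titration format.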
IL-1B inflam inh: qHTS for Inhibitors of Inflammasome Signaling: IL-1-beta AlphaLISA Primary Screen; THP-1 LPS/ATP IL-1B secretion, AlphaLISA, 16 h; hits give low values; hit rate 4.7% among 360,000; activity change, % at 57.5 µM; in the data active means activity change below about -50%; inconclusive means mostly about -30% to -49%
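Secreted IL-1B measured by AlphaLISA bead assay after 16 h compound exposure of THP-1 cells; compounds (final up to 57.5 uM) added 1 h before LPS (250 ng/mL) and ATP (1.25 mM) stimulation; lower signal means less secretion.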
Of the large screens only hits and unclear results are named; the others gave an inactive call. Unless noted, the call rests on the fitted dose curve; in most records, active means well fitted curve in the direction sought with a large enough effect; inconclusive means small, poorly fitted or top-dose-only effect, or another doubt; inactive means no such curve, though single readings can be large; an effect the other way counts as inactive or inconclusive.

CC(=O)n1cc(N(C(=O)CCl)c2ccc(Cl)cc2)c2ccccc21	TDP1 cell noCPT 1.3µM, DT40 TDP1 CPT 1.5µM (no result: TDP1 inh, CtBP-E1A blk)
CCOC(=O)C1(Cc2cccc(OC)c2)CCN(Cc2cc(OC)ccc2OC)CC1	TDP1 cell noCPT 16µM, DT40 TDP1 CPT inconclusive, IL-1B inflam inh -67
CCCOP(=O)(c1ccccc1)c1ccccc1	TDP1 cell noCPT inconclusive, DT40 TDP1 CPT 21µM
CCOC(=O)c1c(NC(=O)c2ccc(S(=O)(=O)N(CCOC)CCOC)cc2)sc2c1CC(C)(C)NC2(C)C	TDP1 cell noCPT inconclusive, DT40 TDP1 CPT inconclusive (no result: CtBP-E1A blk, Six1-Eya2 blk, IL-1B inflam inh)
CCC1CN(CCNC(=O)c2cccc(N3CCCC3=O)c2)Cc2cc(OC)ccc2O1 (centres undefined)	none (no result: TDP1 inh, CtBP-E1A blk, Six1-Eya2 blk, IL-1B inflam inh)
Cc1[nH]ncc1Nc1c(C(C)C)cccc1C(C)C	TDP1 cell noCPT inconclusive, DT40 TDP1 CPT inconclusive (no result: TDP1 inh)
CCCOc1ccccc1N/C(=N/c1nc(C)cc(C)n1)NC(=O)COc1ccc(OC)cc1	TDP1 cell noCPT 16µM, DT40 TDP1 CPT 21µM, IL-1B inflam inh inconclusive
C[C@H]1CN([C@@H](C)CO)C(=O)CCCn2nncc2CO[C@H]1CN(C)S(=O)(=O)c1ccc2ccccc2c1	TDP1 cell noCPT 23µM, DT40 TDP1 CPT inconclusive (no result: TDP1 inh)
O=S(=O)(c1ccc(Cl)s1)N1CCCCC1	none
Cc1ccc(S(=O)(=O)N(C)C)cc1NC(=S)N1CCN(Cc2ccc3c(c2)OCO3)CC1	TDP1 cell noCPT 16µM, DT40 TDP1 CPT 15µM (no result: CtBP-E1A blk)
CCCc1nnc(NC(=O)CCC(=O)N2CCN(Cc3ccc(Cl)cc3)CC2)s1	TDP1 cell noCPT inconclusive, DT40 TDP1 CPT 16µM
COc1ccc(OCC(=O)Nc2ccccc2N2CCN(C)CC2)cc1	none
Cc1ccc(N2C(=O)C3C4C=CC(CNC(=S)Nc5cccc(Cl)c5)(O4)C3C2=O)cc1 (centres undefined)	TDP1 cell noCPT 14.6µM, DT40 TDP1 CPT inconclusive
CCc1c(C)sc2c1CCN(Cc1ccc(F)cc1)C2c1ccccc1 (centres undefined)	TDP1 cell noCPT 4.61µM, DT40 TDP1 CPT inconclusive (no result: CtBP-E1A blk, Six1-Eya2 blk, IL-1B inflam inh)
COc1ccc(Cl)cc1NC(=O)CCCN1C(=O)C(c2ccccc2)Oc2cccnc21 (centres undefined)	TDP1 cell noCPT 23.1µM, DT40 TDP1 CPT 18.4µM (no result: CtBP-E1A blk, Six1-Eya2 blk, IL-1B inflam inh)
C#CCNC(=O)C[C@@H]1C[C@@]2(C(=O)OC)CC(C)(C)CC=C2N(Cc2ccco2)C1=O	none (no result: TDP1 inh)
CCc1cc(C(=O)Nc2cc(S(=O)(=O)N(C)C)ccc2C)sc1C	TDP1 cell noCPT 13µM, DT40 TDP1 CPT 14.6µM (no result: CtBP-E1A blk)
FC(F)(F)c1ccccc1/C=N/n1c(C2CCCCC2)n[nH]c1=S	none (no result: TDP1 inh, CtBP-E1A blk)
Cn1c(Cc2ccc3c(c2)OCO3)nnc1SCC(=O)N1CCc2ccccc2C1	none
CCc1ccc2occ(CC(=O)N(Cc3ccc(N(C)C)cc3)C3CCS(=O)(=O)C3)c2c1 (centres undefined)	TDP1 cell noCPT inconclusive, DT40 TDP1 CPT inconclusive (no result: CtBP-E1A blk, Six1-Eya2 blk, IL-1B inflam inh)
CCn1c(=O)cc(SCC(=O)N2CCOCC2)c2ccccc21	none
CCC/C(=C1/c2ccccc2C(=O)N1c1ccccc1)c1ccc(O[C@@H]2CCCCO2)cc1	TDP1 cell noCPT 16µM, DT40 TDP1 CPT inconclusive
Cc1ccn2c(Nc3ccc(F)cc3)c(-c3ccccn3)nc2c1	TDP1 cell noCPT 13µM, DT40 TDP1 CPT 10.3µM (no result: CtBP-E1A blk, Six1-Eya2 blk, IL-1B inflam inh)
CCC1CN(C(=O)N2CCC(C(=O)NCc3cccc(F)c3)CC2)c2cc(C)ccc2O1 (centres undefined)	TDP1 cell noCPT 16.4µM, DT40 TDP1 CPT 20.6µM (no result: CtBP-E1A blk, Six1-Eya2 blk, IL-1B inflam inh)
COC(=O)N1CCC2(CCCN(C(=O)Nc3cccc(C#N)c3)C2)CC1	none (no result: TDP1 inh, CtBP-E1A blk, Six1-Eya2 blk, IL-1B inflam inh)
C=CCN(CC=C)C(=O)C1c2ccccc2Oc2ccccc21	TDP1 cell noCPT inconclusive, DT40 TDP1 CPT 26µM (no result: TDP1 inh)
